Compounds without any hit were thinned out: in the full panel of roughly 83,000, 20% have a hit.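 Testing used 96-well plates and a 48-hour single-concentration exposure. Example: -40 means 40% of the starting cells died.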 Values without a mark were called inactive. Activity calls are given as the source filed them. Rule for the calls: active = growth percent below 10; inactive = the rest.
What follows are compounds tested on BT-549 breast (assay: NCI-60 one-dose screen, 48 h (100 = growth as untreated, 0 = no growth, -100 = all killed)). Details: 10 µM unless noted.

SMILES	growth
Cc1nc(Nc2ccccn2)sc1C(=O)CC(SCC(=O)Nc1ccc(Cl)cc1)c1ccccc1F (centres undefined)	24.2%
O=c1onc(-c2cc3ccccc3nc2Cl)n1-c1cccc2ccccc12	28.5%
N#Cc1c(-c2cccc(Cl)c2Cl)cc(-c2c[nH]c3ccccc23)[nH]c1=O	24.3%
CC(=O)OC[C@@]1(C)C2CC[C@]3(C)C(CC=C4C5CC(C)(C)CC[C@]5(C(=O)Nc5ccc(Br)cc5)CC[C@]43C)[C@@]2(C)C[C@@H](OC(C)=O)[C@@H]1OC(C)=O (some centres undefined)	43.7%
Cc1cc(C)cc(NC(=O)Cn2cc(COn3nnc4ccccc43)nn2)c1	108%
CC(=O)Nc1cccc(Nc2nc(NCc3ccccc3)c3ccccc3n2)c1	-86.8% (active)
Clc1cccc(Cl)c1/C=C/c1cc(/C=C/c2ccc(Br)cc2)c2ccccc2n1	91.2%
Cn1cc(-c2cc3nc(-c4cn(C)c5ncc(Br)cc45)cc(N)n3n2)c2ccccc21	-73% (active)
N#Cc1c(-c2ccccc2Cl)cc(-c2c[nH]c3ccccc23)[nH]c1=O	73.9%
